Measurements: PubChem BioAssay (Tox21)
Records with an inconclusive call do not appear. Calls of active or inactive are those of the source. Unless noted, calls follow the shape of the dose curve; as a rule, active = well fitted curve in the direction sought with a large enough effect in the repeat runs; inconclusive = weak or mixed curves; inactive = no such curve, though single readings can be large; an effect the other way counts as inactive or inconclusive.

Tests used:
[1] = qHTS RealTime-Glo MT Cell Viability Assay in HEK293 cells - 0 hour (AID 1224880); also: top concentration of the series differs between compounds; nearly all actives have a fitted effect of over 45% in size
Outline: (§1)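 Kinetic, non-lysing viability readout. Seed HEK293 (600/well) with reagent, incubate 5 h at 37 C/5% CO2, pin 23 nL compound in DMSO, incubate at 37 C, read luminescence at 0, 8, 16, 24, 32, 40 h.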

[2] = A CellTox Green Cytotoxicity Assay to monitor cytotoxicity in HEK293 cells - 32 hour (AID 1224881); also: nearly all actives have a fitted effect of over 40% in size
Outline: (§2)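 Real-time, in one plate: 600 HEK293 cells/well with dead-cell DNA dye, pinned compound after 5 h, 37 C incubation over 40 h; viable cells give no appreciable fluorescence.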

[3] = A CellTox Green Cytotoxicity Assay to monitor cytotoxicity in HepG2 cells - 0 hour (AID 1224882); also: nearly all actives have a fitted effect of over 35% in size
Outline: (§3)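 Cytotoxicity was tracked as dead-cell DNA fluorescence in HepG2 cells treated with test compounds at 37 C; each time-point value comes from one kinetic series spanning 0, 8, 16, 24, 32 and 40 h.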

[4] = A CellTox Green Cytotoxicity Assay to monitor cytotoxicity in HepG2 cells - 32 hour (AID 1224883); also: nearly all actives have a fitted effect of over 50% in size
Outline: as §3

[5] = A CellTox Green Cytotoxicity Assay to monitor cytotoxicity in HEK293 cells - 8 hour (AID 1224884); also: nearly all actives have a fitted effect of over 35% in size
Outline: as §2

[6] = qHTS RealTime-Glo MT Cell Viability Assay in HepG2 cells - 16 hour (AID 1224885); also: nearly all actives have a fitted effect of over 50% in size
Outline: (§4)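 Cells + NanoLuc/prosubstrate dispensed (600 cells/well) → 5 h at 37 C/5% CO2 → compounds in DMSO transferred → 40 h incubation at 37 C, luminescence read at 0, 8, 16, 24, 32, 40 h.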

[7] = qHTS RealTime-Glo MT Cell Viability Assay in HEK293 cells - 24 hour (AID 1224886); also: top concentration of the series differs between compounds; nearly all actives have a fitted effect of over 50% in size
Outline: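 Tox21 10K qHTS, HEK293, 600 cells/well, RealTime-Glo reagent co-dispensed with cells; 5 h preincubation, compound by pintool, 37 C, luminescence at 0–40 h.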

[8] = qHTS RealTime-Glo MT Cell Viability Assay in HEK293 cells - 8 hour (AID 1224887); also: top concentration of the series differs between compounds; nearly all actives have a fitted effect of over 50% in size
Outline: as §1

[9] = A CellTox Green Cytotoxicity Assay to monitor cytotoxicity in HEK293 cells - 16 hour (AID 1224888); also: nearly all actives have a fitted effect of over 35% in size
Outline: as §2

[10] = qHTS RealTime-Glo MT Cell Viability Assay in HepG2 cells - 0 hour (AID 1224889); also: nearly all actives have a fitted effect of over 50% in size
Outline: as §4

[11] = A CellTox Green Cytotoxicity Assay to monitor cytotoxicity in HepG2 cells - 8 hour (AID 1224890); also: nearly all actives have a fitted effect of over 45% in size
Outline: as §3

[12] = qHTS assay to identify small molecule antagonists of the estrogen receptor alpha (ER-alpha) signaling pathway using the BG1 cell line in the presence of 0.1 nM 17-beta-estradiol - cell viability counter screen (AID 1259241); also: nearly all actives have a fitted effect of over 40% in size
Outline: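 The cell line endogenously expresses full-length ER-alpha and carries four EREs driving luciferase. Cells are cultured 5 days hormone-free, treated 22 hr with compounds and 0.1 nM estradiol, then viability is read by fluorescence.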

[13] = qHTS assay to identify small molecule antagonists of the androgen receptor (AR) signaling pathway using the MDA cell line in the presence of 0.5 nM R1881 - cell viability counter screen (AID 1259242); also: nearly all actives have a fitted effect of over 45% in size
Outline: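 Cells seeded at 3,000/well and allowed 5 hr at 37C, 0% CO2 before compound transfer and R1881 (0.5 nM final) addition; 16 hr later, live-cell protease fluorescence indicated cytotoxicity.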

[14] = target: Androgen receptor (Homo sapiens) (UniProt P10275); test: qHTS assay to identify small molecule antagonists of the androgen receptor (AR) signaling pathway using the MDA cell line in the presence of 0.5 nM R1881 (AID 1259243); also: nearly all actives have a fitted effect of over 50% in size
Outline: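 Luminescence from an AR/GR-responsive MMTV-luciferase construct in MDA-kb2 breast carcinoma cells, read 30 min after ONE-Glo, following 16 hr co-treatment with compounds and 0.5 nM R1881.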

[15] = target: Estrogen receptor (Homo sapiens) (UniProt P03372); test: qHTS assay to identify small molecule antagonists of the estrogen receptor alpha (ER-alpha) signaling pathway using the BG1 cell line in the presence of 0.1 nM 17-beta-estradiol (AID 1259244); also: nearly all actives have a fitted effect of over 50% in size
Outline: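 Luciferase signal from VM7Luc4E2 ERE-reporter cells, co-dosed with test compound and 0.1 nM final 17beta-estradiol for 22 h, read with ONE-Glo.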

[16] = qHTS assay to identify small molecule HDAC inhibitors (AID 1259364); also: potency is read from the fitted curve at half-maximal effect;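 also: wild-type HCT-116 cells with endogenous class I/II HDAC activity; nearly all actives have a fitted effect of over 45% in size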; as to activity change, negative = inhibition: top concentration of the series differs between compounds
Outline: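 HCT-116 wt cells, 1,500/well, overnight attach. Compounds (DMSO) 2 h, 37 °C. HDAC-Glo I/II, 30 min RT. Luminescence.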

[17] = qHTS assay to identify small molecule HDAC inhibitors - cell viability counter screen (AID 1259365)
Outline: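 Viability readout: CellTiter-Glo luminescence. Wild-type HCT-116 cells, 2hr compound treatment following overnight attachment at 37 C.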

[18] = qHTS assay to identify small molecule agonists of the sonic hedgehog signaling (Shh) pathway - cell viability counter screen (AID 1259366); also: nearly all actives have a fitted effect of over 50% in size
Outline: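 Viability measured fluorometrically (CellTiter-Fluor, 1hr, 37C) in 3T3 Gli1-Luc reporter cells after 23hr compound exposure within a 24hr incubation at 37C/5% CO2.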

[19] = qHTS assay to identify small molecule antagonists of the sonic hedgehog signaling (Shh) pathway - cell viability counter screen (AID 1259367); also: nearly all actives have a fitted effect of over 55% in size
Outline: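 Tox21 library chemicals were tested on a Gli1-Luc NIH/3T3 clone (2,000 cells/well) stimulated by conditioned medium; viability was quantified as fluorescence from CellTiter-Fluor reagent added at 23 hr.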

[20] = qHTS assay to identify small molecule phospholipidosis (PLD) inducers (AID 1259344; active = well fitted curve in the direction sought with a large enough effect; an effect the other way counts as inactive or inconclusive)
Outline: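 Image-based: LipidTOX Red pit count/intensity per well and per cell; HepG2, 24 h compound at 37 C, PFA fixation, Hoechst counterstain.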
% is scaled to controls: 0 for no effect and ±100 for the full control effect.

Chain of Estrogen receptor (Homo sapiens) (P03372 whole entry, looked up): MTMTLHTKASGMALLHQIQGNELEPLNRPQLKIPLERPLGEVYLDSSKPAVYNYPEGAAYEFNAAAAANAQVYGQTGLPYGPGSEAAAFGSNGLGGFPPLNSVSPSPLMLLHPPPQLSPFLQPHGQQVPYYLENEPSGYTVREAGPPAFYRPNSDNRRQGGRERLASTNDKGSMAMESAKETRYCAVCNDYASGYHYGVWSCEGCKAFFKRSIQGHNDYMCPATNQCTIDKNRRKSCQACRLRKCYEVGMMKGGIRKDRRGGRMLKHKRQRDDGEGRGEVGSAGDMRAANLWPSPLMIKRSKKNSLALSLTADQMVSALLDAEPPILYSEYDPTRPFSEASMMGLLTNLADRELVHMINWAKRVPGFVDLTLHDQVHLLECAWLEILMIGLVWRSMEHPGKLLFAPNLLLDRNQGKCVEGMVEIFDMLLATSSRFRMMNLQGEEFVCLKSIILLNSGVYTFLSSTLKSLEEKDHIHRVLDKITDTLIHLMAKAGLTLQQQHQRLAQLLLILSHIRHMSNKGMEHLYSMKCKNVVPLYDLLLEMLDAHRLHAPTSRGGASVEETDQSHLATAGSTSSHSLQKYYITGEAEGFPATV
Chain of Androgen receptor (Homo sapiens) (P10275 whole entry, looked up): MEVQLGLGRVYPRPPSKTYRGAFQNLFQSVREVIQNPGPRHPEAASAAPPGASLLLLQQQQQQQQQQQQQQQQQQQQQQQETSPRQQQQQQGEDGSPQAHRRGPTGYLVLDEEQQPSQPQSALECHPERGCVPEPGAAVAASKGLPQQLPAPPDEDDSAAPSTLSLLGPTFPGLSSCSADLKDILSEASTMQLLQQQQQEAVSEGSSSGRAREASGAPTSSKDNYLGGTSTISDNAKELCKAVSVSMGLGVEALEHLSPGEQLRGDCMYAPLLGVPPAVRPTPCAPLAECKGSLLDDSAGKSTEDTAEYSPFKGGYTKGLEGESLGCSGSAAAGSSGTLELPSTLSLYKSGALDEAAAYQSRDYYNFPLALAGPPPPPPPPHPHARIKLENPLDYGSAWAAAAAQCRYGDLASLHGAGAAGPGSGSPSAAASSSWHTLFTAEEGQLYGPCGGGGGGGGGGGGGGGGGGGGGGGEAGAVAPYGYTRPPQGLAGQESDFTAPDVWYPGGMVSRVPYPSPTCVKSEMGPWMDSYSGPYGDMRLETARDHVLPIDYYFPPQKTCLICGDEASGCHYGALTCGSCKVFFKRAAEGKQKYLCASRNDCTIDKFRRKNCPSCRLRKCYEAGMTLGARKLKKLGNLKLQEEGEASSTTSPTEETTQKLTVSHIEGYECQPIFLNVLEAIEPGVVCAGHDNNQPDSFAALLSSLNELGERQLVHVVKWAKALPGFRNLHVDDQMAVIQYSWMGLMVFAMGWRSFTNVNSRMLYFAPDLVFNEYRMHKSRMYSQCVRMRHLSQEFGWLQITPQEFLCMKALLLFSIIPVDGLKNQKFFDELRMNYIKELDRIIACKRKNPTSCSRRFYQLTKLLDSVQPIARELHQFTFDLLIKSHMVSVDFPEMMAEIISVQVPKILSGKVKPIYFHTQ

COCCc1ccc(OCC2CO2)cc1 (centres undefined)
inactive: Potency [1] | Potency [2] | outcome [3] | Potency [4] | Potency [5] | outcome [6] | Potency [7] | Potency [8] | outcome [9] | Potency [10] | outcome [11] | Potency [12] | outcome [13] | Potency [14] | Potency [15] | Potency [16] | outcome [17] | Potency [18] | Potency [19]

COCCOCCOCCOCCO
inactive: Potency [1] | Potency [2] | outcome [3] | Potency [4] | Potency [5] | outcome [6] | Potency [7] | Potency [8] | outcome [9] | Potency [10] | outcome [11] | Potency [12] | outcome [13] | Potency [14] | Potency [15] | Potency [16] | outcome [17] | Potency [18] | Potency [19]

Nc1ncnc(Nc2ccccc2)n1
active: Potency [16] 10.6 µM
inactive: Potency [1] | Potency [2] | outcome [3] | Potency [4] | Potency [5] | outcome [6] | Potency [7] | Potency [8] | outcome [9] | Potency [10] | outcome [11] | Potency [12] | outcome [13] | Potency [15] | outcome [20] | outcome [17] | Potency [18] | Potency [19]

CC(=O)CCCCn1c(=O)c2c(ncn2C)n(C)c1=O
inactive: Potency [1] | Potency [2] | outcome [3] | Potency [4] | Potency [5] | outcome [6] | Potency [7] | Potency [8] | outcome [9] | Potency [10] | outcome [11] | Potency [12] | outcome [13] | Potency [15] | outcome [20] | Potency [16] | outcome [17] | Potency [18] | Potency [19]

CCCCNC1CC(C)(C)NC(C)(C)C1
inactive: Potency [1] | Potency [2] | outcome [3] | Potency [4] | Potency [5] | outcome [6] | Potency [7] | Potency [8] | outcome [9] | Potency [10] | outcome [11] | Potency [12] | outcome [13] | Potency [15] | Potency [16] | outcome [17] | Potency [18] | Potency [19]

OCCN(CCO)c1cccc(Cl)c1
inactive: Potency [1] | Potency [2] | outcome [3] | Potency [4] | Potency [5] | outcome [6] | Potency [7] | Potency [8] | outcome [9] | Potency [10] | outcome [11] | Potency [12] | outcome [13] | Potency [14] | Potency [16] | outcome [17] | Potency [18] | Potency [19]

CC1(C)S[C@@H]2[C@H](N=CN3CCCCCC3)C(=O)N2[C@H]1C(=O)O
inactive: Potency [1] | Potency [2] | outcome [3] | Potency [4] | Potency [5] | outcome [6] | Potency [7] | Potency [8] | outcome [9] | Potency [10] | outcome [11] | Potency [12] | outcome [13] | Potency [15] | Potency [16] | outcome [17] | Potency [18] | Potency [19]

O=C(CCN1CCN(CCO)CC1)N1c2ccccc2Sc2ccc(C(F)(F)F)cc21
inactive: Potency [1] | Potency [2] | outcome [3] | Potency [4] | Potency [5] | outcome [6] | Potency [7] | Potency [8] | outcome [9] | Potency [10] | outcome [11] | Potency [12] | outcome [13] | Potency [14] | Potency [15] | Potency [16] | outcome [17] | Potency [18]

CC(=O)NCCCCCC(=O)O
inactive: Potency [1] | Potency [2] | outcome [3] | Potency [4] | Potency [5] | outcome [6] | Potency [7] | Potency [8] | outcome [9] | Potency [10] | Potency [12] | outcome [13] | Potency [15] | outcome [20] | Potency [16] | Potency [18] | Potency [19]

O=C(O)Cc1cn(-c2ccccc2)nc1-c1ccc(Cl)cc1
inactive: Potency [1] | Potency [2] | outcome [3] | Potency [4] | Potency [5] | outcome [6] | Potency [7] | Potency [8] | outcome [9] | Potency [10] | outcome [11] | Potency [12] | outcome [13] | Potency [15] | Potency [16] | Potency [18] | Potency [19]

O=C(NCCc1c[nH]c2ccccc12)c1cccnc1
inactive: Potency [1] | Potency [2] | outcome [3] | Potency [4] | Potency [5] | outcome [6] | Potency [7] | Potency [8] | outcome [9] | Potency [10] | Potency [12] | outcome [13] | Potency [14] | Potency [15] | outcome [17] | Potency [18] | Potency [19]

CCC(C=O)CC
inactive: Potency [1] | Potency [2] | outcome [3] | Potency [4] | Potency [5] | outcome [6] | Potency [7] | Potency [8] | outcome [9] | Potency [10] | outcome [11] | Potency [12] | Potency [16] | Potency [19]

CCOC(=O)c1ccc(OC(=O)CCCCCN=C(N)N)cc1
inactive: Potency [1] | Potency [2] | outcome [3] | Potency [4] | Potency [5] | outcome [6] | Potency [7] | Potency [8] | outcome [9] | Potency [10] | outcome [11] | Potency [12] | outcome [13] | Potency [15] | outcome [17] | Potency [18] | Potency [19]

N[C@@H](CCC(=O)N[C@@H](CS)C(=O)NCC(=O)O)C(=O)O
inactive: activity change, negative = cytotoxicity [1] 8.63% [at 15.8 µM] | cytotoxicity increase [2] 2.25% [at 15.8 µM] | cytotoxicity [3] -0.523% [at 15.8 µM] | cytotoxicity increase [4] -10.1% [at 15.8 µM] | cytotoxicity increase [5] 2.4% [at 15.8 µM] | activity change, negative = cytotoxic [6] 2.53% [at 15.8 µM] | activity change, negative = cytotoxicity [7] 7.83% [at 15.8 µM] | activity change, negative = cytotoxicity [8] 10.5% [at 15.8 µM] | activity change [9] 0.448% [at 15.8 µM] | activity change, negative = cytotoxicity [10] 1.78% [at 15.8 µM] | cytotoxicity increase [11] -6.34% [at 15.8 µM] | activity change, negative = cytotoxicity [12] -2.09% [at 19 µM] | viability change, negative = cytotoxic [13] 1.98% [at 19 µM] | activity change, negative = inhibition [16] -2.25% [at 19 µM] | viability change, negative = cytotoxic [18] -6.52% [at 19 µM] | viability change, negative = cytotoxic [19] 0.577% [at 19 µM]

C[C@H](N)[C@H](O)c1cccc(O)c1
inactive: Potency [1] | Potency [2] | outcome [3] | Potency [4] | Potency [5] | outcome [6] | Potency [7] | Potency [8] | outcome [9] | Potency [10] | outcome [11] | Potency [12] | outcome [13] | Potency [15] | Potency [16] | outcome [17] | Potency [18] | Potency [19]
